Over roughly 18,000 sequences, “TetR repression strength (sort-seq, GFP reporter)” has its median near 0.23; the highest 2% begin near 0.68. The sample holds the highest values, similar sequences and a random draw of the others, so the mix is not that of the screen.
biological target: TetR (class B, Tn10) (UniProt P04483); assay: TetR repression strength (sort-seq, GFP reporter) (relative to tetO2 = 1); higher = stronger repression; conditions: E. coli
Procedure, shortened: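 Escherichia coli SIG10-MAX cells carried a low-copy plasmid library in which eight operator positions were randomized between a constitutive promoter and sfGFP, and TetR was expressed constitutively. After 5 h of growth at 37 °C in LB with 50 µg/mL chloramphenicol, 10^6 cells were FACS-sorted into 13 fluorescence bins, and each bin was Illumina-sequenced. Repression strength was the top bin index plus one minus the read-weighted mean bin, divided by the value for the unaltered operator. Across three independent transformations, only library members with ≥30 reads in every replicate and a CV ≤0.5 were averaged.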

Chain of TetR (class B, Tn10) (P04483 whole entry): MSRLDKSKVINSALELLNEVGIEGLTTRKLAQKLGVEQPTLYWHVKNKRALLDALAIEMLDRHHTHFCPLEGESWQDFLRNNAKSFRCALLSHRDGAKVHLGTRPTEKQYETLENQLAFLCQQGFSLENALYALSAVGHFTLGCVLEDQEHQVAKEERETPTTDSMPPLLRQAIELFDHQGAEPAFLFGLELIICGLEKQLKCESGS

In order of rising TetR repression strength:
1. TCCCCAGGAGTATCGGAGA  0
2. TCCCGATAAGTCGTCGAGA  0.0276
3. TCCCCAAAAGTTTGTGAGA  0.0341
4. TCCCTATTAGTGGTGGAGA  0.0415
5. TCCCATACAGTTGAGGAGA  0.0487
6. TCCCTTATAGTAGGCGAGA  0.0601
7. TCCCATCAAGTTAATGAGA  0.0658
8. TCCCGAGTAGTAGGGGAGA  0.0701
9. TCCCTGCTAGTGGGGGAGA  0.0729
10. TCCCACTTAGTGCGAGAGA  0.0746
11. TCCCTTAGAGTCCTGGAGA  0.0777
12. TCCCGAGGAGTCGGCGAGA  0.0782
13. TCCCGTTGAGTAGGGGAGA  0.0793
14. TCCCTAGAAGTCCTAGAGA  0.0793
15. TCCCTCTAAGTTGAGGAGA  0.0793
16. TCCCAAACAGTTTGTGAGA  0.0981
17. TCCCTGGTAGTGGAGGAGA  0.101
18. TCCCCGCCAGTCCAGGAGA  0.104
19. TCCCACGAAGTAGGGGAGA  0.104
20. TCCCCCGGAGTGGGCGAGA  0.111
21. TCCCTGCGAGTGGTGGAGA  0.112
22. TCCCCGGAAGTCTAGGAGA  0.113
23. TCCCATTGAGTTCCGGAGA  0.115
24. TCCCTGTCAGTACAGGAGA  0.118
25. TCCCTATGAGTGGTGGAGA  0.119
26. TCCCGCGGAGTGGCGGAGA  0.119
27. TCCCGGTTAGTTGAGGAGA  0.12
28. TCCCCTCGAGTTGGGGAGA  0.121
29. TCCCCTGTAGTTGTCGAGA  0.123
30. TCCCCAGCAGTGGGCGAGA  0.125
31. TCCCGGCCAGTTAGAGAGA  0.129
32. TCCCCGGGAGTGAGGGAGA  0.13
33. TCCCGGATAGTGACCGAGA  0.131
34. TCCCACCGAGTACGGGAGA  0.135
35. TCCCTAGTAGTAAGCGAGA  0.136
36. TCCCACCAAGTGGGTGAGA  0.139
37. TCCCGAGGAGTTGGCGAGA  0.14
38. TCCCTCCAAGTGGGAGAGA  0.14
39. TCCCCAGTAGTGGGGGAGA  0.14
40. TCCCGGTAAGTGAAGGAGA  0.14
41. TCCCGGAAAGTCTGGGAGA  0.153
42. TCCCAGGGAGTAGCGGAGA  0.159
43. TCCCTAGTAGTAGTGGAGA  0.159
44. TCCCTGGCAGTGTGTGAGA  0.164
45. TCCCTTGAAGTGGGTGAGA  0.165
46. TCCCGTGAAGTCGCTGAGA  0.168
47. TCCCGTCTAGTTTCCGAGA  0.169
48. TCCCTGCAAGTCTAGGAGA  0.171
49. TCCCGCGTAGTCCGCGAGA  0.172
50. TCCCATCCAGTGGGGGAGA  0.175
51. TCCCGGGAAGTGTGTGAGA  0.177
52. TCCCGGGGAGTCTGGGAGA  0.179
53. TCCCGGGCAGTCTGAGAGA  0.179
54. TCCCTCTCAGTTCGTGAGA  0.181
55. TCCCTGGCAGTAGGGGAGA  0.185
56. TCCCACGCAGTGGGGGAGA  0.188
57. TCCCGGTGAGTATCAGAGA  0.188
58. TCCCGGAGAGTTTCTGAGA  0.191
59. TCCCAGGCAGTGGGGGAGA  0.193
60. TCCCCGCAAGTTGTTGAGA  0.198
61. TCCCATGTAGTGTGGGAGA  0.203
62. TCCCTATGAGTAGTAGAGA  0.204
63. TCCCGAGAAGTCCATGAGA  0.207
64. TCCCCATCAGTTCCGGAGA  0.207
65. TCCCGATTAGTAAGGGAGA  0.207
66. TCCCTTTAAGTGCACGAGA  0.207
67. TCCCTTAAAGTGATCGAGA  0.207
68. TCCCGAATAGTATCAGAGA  0.207
69. TCCCGCCAAGTCCGGGAGA  0.21
70. TCCCACCCAGTAGTGGAGA  0.211
71. TCCCCCCTAGTTGTGGAGA  0.213
72. TCCCGGGGAGTTGTGGAGA  0.215
73. TCCCATCGAGTCTGAGAGA  0.218
74. TCCCGCGCAGTGTAAGAGA  0.222
75. TCCCTATGAGTGTGGGAGA  0.223
76. TCCCGGGGAGTGGGCGAGA  0.225
77. TCCCCTCCAGTGGGGGAGA  0.225
78. TCCCATAAAGTGCTCGAGA  0.225
79. TCCCAAGGAGTGGGCGAGA  0.231
80. TCCCTGTAAGTTGATGAGA  0.236
81. TCCCCAGGAGTCGGCGAGA  0.237
82. TCCCTTCAAGTGCTCGAGA  0.24
83. TCCCTGCCAGTCTGCGAGA  0.24
84. TCCCGGATAGTATGAGAGA  0.24
85. TCCCGAGTAGTGAGGGAGA  0.242
86. TCCCTCAGAGTGTTAGAGA  0.248
87. TCCCTCGAAGTGCGGGAGA  0.25
88. TCCCAGTGAGTCGTGGAGA  0.25
89. TCCCCGAGAGTGCTGGAGA  0.252
90. TCCCCTGGAGTCGTGGAGA  0.258
91. TCCCCGAAAGTACAGGAGA  0.259
92. TCCCCCTCAGTTGATGAGA  0.262
93. TCCCTCCCAGTCTAGGAGA  0.263
94. TCCCTGCGAGTGGGGGAGA  0.264
95. TCCCCGGCAGTCTGCGAGA  0.266
96. TCCCCTAAAGTGCGCGAGA  0.266
97. TCCCCGGCAGTCTGGGAGA  0.271
98. TCCCGCACAGTTATAGAGA  0.275
99. TCCCGGAAAGTTGTGGAGA  0.275
100. TCCCCAGCAGTTTCCGAGA  0.275
101. TCCCGTGCAGTCATTGAGA  0.276
102. TCCCTTGTAGTGAATGAGA  0.277
103. TCCCGAGTAGTGTGTGAGA  0.28
104. TCCCTCTCAGTACTAGAGA  0.283
105. TCCCGGGCAGTGCCTGAGA  0.283
106. TCCCCAGGAGTCTAGGAGA  0.284
107. TCCCATGAAGTAAGGGAGA  0.284
108. TCCCGGTCAGTCTGTGAGA  0.287
109. TCCCTTAAAGTGCGCGAGA  0.292
110. TCCCGGAGAGTCCTTGAGA  0.295
111. TCCCTCCCAGTGTCGGAGA  0.295
112. TCCCTTGCAGTACATGAGA  0.298
113. TCCCGCCAAGTAAAAGAGA  0.298
114. TCCCGATCAGTGCAGGAGA  0.299
115. TCCCAGTGAGTTGGAGAGA  0.303
116. TCCCTAGTAGTAGCTGAGA  0.307
117. TCCCGAGTAGTGGCTGAGA  0.311
118. TCCCTTAAAGTATTCGAGA  0.311
119. TCCCAGGGAGTGGGCGAGA  0.312
120. TCCCCGTGAGTCGATGAGA  0.313
121. TCCCGGGTAGTCGAGGAGA  0.313
122. TCCCGAGCAGTTGGTGAGA  0.317
123. TCCCCTAGAGTCCGCGAGA  0.332
124. TCCCCGGGAGTATCAGAGA  0.332
125. TCCCTCTTAGTAAAAGAGA  0.342
126. TCCCCGGAAGTTACGGAGA  0.343
127. TCCCCTGTAGTCGTAGAGA  0.344
128. TCCCTATCAGTACGTGAGA  0.349
129. TCCCACCCAGTGGTAGAGA  0.357
130. TCCCTCTCAGTTGTTGAGA  0.357
131. TCCCGGGGAGTGCTGGAGA  0.359
132. TCCCGTCGAGTCAGGGAGA  0.367
133. TCCCCAAGAGTAAATGAGA  0.368
134. TCCCCCCAAGTTGATGAGA  0.369
135. TCCCTTAAAGTACACGAGA  0.377
136. TCCCTAGGAGTGCTGGAGA  0.382
137. TCCCGCCAAGTCCCTGAGA  0.389
138. TCCCCATCAGTTCATGAGA  0.401
139. TCCCTGCTAGTGGTGGAGA  0.404
140. TCCCTGCCAGTCTAGGAGA  0.415
141. TCCCTATCAGTTCGTGAGA  0.423
142. TCCCTGTGAGTTTGGGAGA  0.424
143. TCCCCTGGAGTCCTGGAGA  0.439
144. TCCCTTTAAGTAATAGAGA  0.44
145. TCCCAGGTAGTAATAGAGA  0.443
146. TCCCGGGGAGTTACGGAGA  0.447
147. TCCCCGAAAGTCATAGAGA  0.452
148. TCCCTTGCAGTTATAGAGA  0.461
149. TCCCTCTAAGTAATAGAGA  0.472
150. TCCCTATTAGTTGGGGAGA  0.483
151. TCCCTTTGAGTTTTTGAGA  0.506
152. TCCCTATCAGTACCAGAGA  0.514
153. TCCCCTTTAGTGCCTGAGA  0.523
154. TCCCTATCAGTAACAGAGA  0.539
155. TCCCTATCAGTTCTTGAGA  0.539
156. TCCCTGAGAGTGCTGGAGA  0.564
157. TCCCTTTCAGTGAGAGAGA  0.566
158. TCCCTAACAGTAATAGAGA  0.569
159. TCCCTTTCAGTGATGGAGA  0.574
160. TCCCGATCAGTTATAGAGA  0.579
161. TCCCATCCAGTCAAGGAGA  0.595
162. TCCCACGTAGTGCAAGAGA  0.62
163. TCCCTTTCAGTTATAGAGA  0.649
164. TCCCTGTGAGTTGGTGAGA  0.656
165. TCCCCGCCAGTCTAGGAGA  0.681
166. TCCCTATTAGTAGTGGAGA  0.683
167. TCCCTCTCAGTAATAGAGA  0.686
168. TCCCACGCAGTAGGGGAGA  0.689
169. TCCCGGGAAGTTACGGAGA  0.707
170. TCCCTATGAGTAGTGGAGA  0.707
171. TCCCCATCAGTTCCTGAGA  0.721
172. TCCCTCTCAGTTGATGAGA  0.736
173. TCCCCGCAAGTCTAGGAGA  0.739
174. TCCCAAGGAGTCGGCGAGA  0.743
175. TCCCTTTCAGTAATAGAGA  0.745
176. TCCCTTAAAGTGCTCGAGA  0.747
177. TCCCTATCAGTTCCTGAGA  0.76
178. TCCCGCTCAGTTATAGAGA  0.764
179. TCCCTTTAAGTGCGCGAGA  0.764
180. TCCCTAAGAGTGCTGGAGA  0.768
181. TCCCTTTCAGTGATAGAGA  0.785
182. TCCCTCTAAGTTGATGAGA  0.795
183. TCCCCCCCAGTCTAGGAGA  0.8
184. TCCCGATTAGTAGGGGAGA  0.844
185. TCCCCGCAAGTTGATGAGA  0.85
186. TCCCTATCAGTACCTGAGA  0.867
187. TCCCTATCAGTAATAGAGA  0.878
188. TCCCGGAGAGTATCAGAGA  0.893
189. TCCCGGATAGTATCAGAGA  0.893
190. TCCCCAGGAGTGGGCGAGA  0.894
191. TCCCCTAGAGTGCGCGAGA  0.901
192. TCCCTAGTAGTGGCTGAGA  0.905
193. TCCCCTAGAGTCCTGGAGA  0.952
194. TCCCCAGTAGTGGGCGAGA  0.963
195. TCCCGGCCAGTCTGCGAGA  0.967
196. TCCCCGGGAGTGGGCGAGA  0.993
197. TCCCGGAGAGTGCTGGAGA  1.07
198. TCCCTGCGAGTGGAGGAGA  1.08
199. TCCCGGGAAGTTGTGGAGA  1.1
200. TCCCGCCAAGTCCCGGAGA  1.1
201. TCCCTGCTAGTGGAGGAGA  1.14
202. TCCCTTAAAGTACTCGAGA  1.16
203. TCCCGGGCAGTCTGGGAGA  1.2
204. TCCCGGGAAGTCTGGGAGA  1.24

Source: a collection of fitness landscapes (doi:10.1038/s41467-024-54723-y)
